Experimental data taken from ChEMBL document CHEMBL3988442, “University of Dundee, Small-Polar-MMV Screening Library” (2021).
Hit rate of the full screen: of about 48,000 compounds, about 13,000 (27%) showed an effect of 50% or more. This is one part of the list.

These compounds were tested on Wolbachia pipientis (assay: Anti-Wolbachia Cell-Based Screen). Conditions: 5 µM.
Type: functional
Parameters: scale not given: in the data most compounds retested in dose-response had high values

| Compound | Percent Effect |
| --- | --- |
| CCOCC(=O)Nc1cc(-c2cccc(F)c2F)n[nH]1 | 91.5% |
| COCCN1C[C@@H](C)[C@@]2(COCCN(C(=O)c3cccc(C)n3)C2)C1.O=C(O)C(F)(F)F.O=C(O)C(F)(F)F | -4.007% |
| CCc1nc2c(c(NCc3cc(-c4cccnc4)no3)n1)CCNCC2 | 11.03% |
| Cc1nnc([C@H]2CC[C@@H]3[C@@H](CCN3CC3CCOCC3)O2)o1 | -4.928% |
| Cn1cc(NC(=O)c2cccc(Cl)c2)c(=O)n(C)c1=O | -1.289% |
| CNC(=O)CNC(=O)Nc1ccc(F)c(Br)c1 | 3.521% |
| COCC(=O)N1CCN2C(=O)OC[C@H]2C1 | -11.81% |
| CN(CC1COc2ccccc2O1)C(=O)NCCCn1ccnc1 (configuration not stated) | -8.094% |
| O=S(=O)(Cc1ccccc1CN1CC[C@H](CO)[C@H](O)C1)c1ccccc1 | -17.78% |
| COc1cccc2c1OCC(C(=O)NCc1nc3c(s1)CCCC3)C2 (configuration not stated) | -11.26% |
| Cc1ccc(NCc2ccc(C#N)cc2)cc1-n1cnnn1 | 10.93% |
| Cn1c(=O)c2c(n3ncnc13)NC(=O)CC2c1cccc(F)c1 (configuration not stated) | 120.7% |
| Cc1ccc(OCC(O)CN(C)CC(=O)Nc2cc(C)on2)c(C)c1 (configuration not stated) | 9.432% |
| COc1ccc(N(c2ccc(OC)cc2)c2ccc(C(=O)O)s2)cc1 | 99.84% |
| CCc1cccc(CC)c1NC(=O)c1ccccc1N(C)S(C)(=O)=O | 109.8% |
| NCC1Cn2nnc(-c3cccc(F)c3)c2CO1 (configuration not stated) | -2.933% |
| Cc1ccc(CNC(=O)c2oc3ccccc3c2CN(C)C)n1C | -0.2654% |
| CCCn1ccnc1-c1nccn1CCN(C)C | -8.104% |
| O=C1CC(N(C(=O)c2ccc3c(c2)CCC3)C2CC2)C(=O)N1 (configuration not stated) | -12.36% |
| Cc1cc(CN2CCN(c3ccc4nncn4n3)CC2)no1 | 96.25% |
| Cc1cc(-c2cnn(CCNC(=O)c3cnn(C)c3)c2C2CC2)on1 | 133.8% |
| Cc1cnn(CCC(=O)Nc2ccc(F)cc2OCC2CC2)c1 | -3.72% |

| Compound | Percent Effect |
| --- | --- |
| Cn1nc(-c2ccccc2NC(=O)c2cncc(Br)c2)ccc1=O | -4.851% |
| c1cnc(-c2nc(CN3CCn4c(nnc4C4CC4)C3)cs2)nc1 | 13.95% |
| CC1COCCN1Cc1nc(C(C)(C)C)no1 (configuration not stated) | 110.8% |
| O=C1N(Cc2cccc(F)c2F)CCCC1(O)CNCc1ccccc1 (configuration not stated) | 16.03% |
| Cn1cc(CCN2CCOC(CNc3cccnn3)C2)cn1 (configuration not stated) | 102.6% |
| Cc1ccc(-c2noc(C(C)NS(C)(=O)=O)n2)cc1 (configuration not stated) | 98.3% |
| Clc1cccc(OCCCN2CCOC(Cn3cncn3)C2)c1 (configuration not stated) | 125.7% |
| Cc1cc(CN2CCN(C(=O)C3(C#N)CCCCC3)CC2)on1 | -1.898% |
| CN(C)CCNc1ccc(-c2nc(COc3ccccc3)no2)cn1 | -0.8633% |
| CN1CCN(C2CCN(Cc3noc(C(C)(C)C)n3)CC2)C1=O | 10.06% |
| CS(=O)(=O)NCC1CCCCN1C(=O)c1csc(-c2ccsc2)n1 (configuration not stated) | 11.05% |
| O=C(N[C@@H]1CCNC[C@H]1O)c1ccccc1OC(F)(F)C(F)F | -13.38% |
| CC(NC(=O)NCCCN(C)C)c1ccc2c(c1)CCC(=O)N2 (configuration not stated) | 1.464% |
| c1ccc(CC2(CNCc3ncc[nH]3)CCC2)cc1 | -10.87% |
| COc1ccnc(N2CCCN(Cc3ncc(C(C)C)o3)CC2)n1 | -1.774% |
| Fc1ccc(CNC2CCN(CCc3ccncc3)CC2)cc1F | -3.888% |
| CC(NCc1ccc(F)cc1)c1ccc2[nH]c(=O)[nH]c2c1 (configuration not stated) | 94.79% |
| CCS(=O)(=O)N1C[C@@H]2CN(Cc3ccco3)CCO[C@@H]2C1.O=C(O)C(F)(F)F | -13.85% |
| CCCc1cc(CNC2CCN(c3cc(C(C)C)nc(C)n3)CC2)on1 | 93.6% |
| O=C(c1c(F)cccc1Br)N1CCCOCC1 | -0.116% |
| COCCN1C(=O)CCC12CCN(c1ncc(F)cn1)CC2.O=C(O)C(F)(F)F | 4.325% |
| COC(=O)c1ccc(N2CCN(C(=O)C(C)C)C(C)C2)cc1 (configuration not stated) | 1.031% |

| Compound | Percent Effect |
| --- | --- |
| CC(C)=Cc1c(-c2ccccc2)ncn1CCN(C)S(C)(=O)=O | -6.043% |
| CN(Cc1nc2ccccc2[nH]1)C(=O)C(C)(C)n1cc(Cl)cn1 | 2.79% |
| O=c1[nH]nc2c(S(=O)(=O)N3CCOCC3)cccn12 | 153.4% |
| COc1ccc(OC)c(NC(=O)CSc2ccc3nncn3n2)c1 | 92.9% |
| CCNC(=O)C(C)NC(=O)Nc1ccccc1Cl (configuration not stated) | -14.58% |
| CCCS(=O)(=O)N1Cc2ccnn2CC(c2nc(C)no2)C1.O=C(O)C(F)(F)F (configuration not stated) | -10.4% |
| COc1ccccc1OC1CN(C(=O)Cc2c(C)nc(C)[nH]c2=O)C1 | -23.21% |
| Cc1cccc(N2CCc3ncc(CNS(C)(=O)=O)n3CC2)n1.O=C(O)C(F)(F)F | 88.7% |
| CCCn1[nH]cc/c1=N\C(=O)CN1CCCC1Cn1cc(C)cn1 (configuration not stated) | -13.34% |
| Cc1nn(CC(=O)O)c(C)c1NS(=O)(=O)c1cccc2ccccc12 | 85.86% |
| NC(=O)[C@@H]1Cc2ccccc2CN1S(=O)(=O)N1CCCCC1 | 78.36% |
| CC(NCc1ccc(F)cc1)c1ccc(OCC(=O)NC2CC2)cc1 (configuration not stated) | 13.29% |
| CS(=O)(=O)N(Cc1ccon1)c1ccc2c(c1)OCO2 | -10.09% |
| CCCC(=O)N(C)c1cccc2ncccc12 | -4.906% |
| Cc1noc2ncnc(N3CCC(O)(Cn4ccnc4)CC3)c12 | -11.6% |
| Cc1cncc(C(=O)N2CCO[C@H]3[C@H](OCCN(C)C)CC[C@@H]32)c1.O=C(O)C(F)(F)F.O=C(O)C(F)(F)F | 111.8% |
| COCC1COCCC12CCN(CCc1ccccc1)CC2.O=C(O)C(F)(F)F (configuration not stated) | 7.834% |
| CCC1CN(c2cnn(-c3ccccc3)c(=O)c2Cl)CCO1 (configuration not stated) | 4.552% |
| COc1cc(CO)ccc1OCc1nc(C2CC2)no1 | 5.46% |
| CN(C)CCN1CCOCC2(CCCN(C(=O)c3ccccn3)C2)C1.O=C(O)C(F)(F)F.O=C(O)C(F)(F)F (configuration not stated) | -9.412% |
| CNc1nc2c(s1)C(=O)CN(C(=O)NCCc1ccccc1)C2 | 90.96% |
| Cc1nsc(NC(=O)NC2CCCOC2)n1 (configuration not stated) | -39.42% |

| Compound | Percent Effect |
| --- | --- |
| CC(Cc1cccc(F)c1)C(=O)NS(=O)(=O)c1ccc(F)cc1 (configuration not stated) | -6.109% |
| COC(=O)CNc1ccc(-c2nc(Cc3ccc(OC)cc3)no2)cn1 | -28.16% |
| Cc1nc2c(c(N3CCC(O)(Cn4ccnc4)CC3)n1)CCNCC2 | -21.19% |
| Cc1ccc(CNC(=O)NC2CCCN(c3ncccn3)C2)n1C (configuration not stated) | 7.079% |
| CN(c1nccc(-c2cnc3sc(Cl)cn3c2=O)n1)C1CCCCC1 | 110% |
| CCCc1cc(C(=O)N[C@@H](CO)[C@@H](O)c2ccccc2)n(C)n1 | 130.2% |
| CC(C)(C)S(=O)(=O)CCNC(=O)NCCCc1cccc(F)c1 | 22.42% |
| CN(C)CCn1ccc2cc(NC(=O)NCc3ncnn3C)ccc21 | 9.223% |
| CCCn1[nH]cc/c1=N\C(=O)CN1CCCC1c1cccn1C (configuration not stated) | -13.94% |
| C[C@@H]1CN(C(=O)CCc2nncn2C)CC[C@@]1(O)C1CCC1 | -5.246% |
| CCS(=O)(=O)c1ccc2oc([C@H]3CCN(CC4CCCCC4)C3)nc2c1 | -4.53% |
| CN1C(=O)CC(C(=O)O)C12CCN(Cc1ccc(F)c(Cl)c1)CC2 (configuration not stated) | 19.25% |
| Cc1cnc(N2Cc3nccn3CC(Cn3nc(C)nc3C)C2)nc1 (configuration not stated) | 1.951% |
| CNc1nc(C)cc(NC2CCCN(C3Cc4ccccc4C3)C2)n1 (configuration not stated) | 43.21% |
| O=C1NC2(Cc3ccccc31)CN(CC1CCOCC1)C2 | 125.6% |
| CCOC(C)c1nc(CN2CCN(Cc3cccnc3)CC2)cs1 (configuration not stated) | -1.889% |
| Cc1nsc(NC2CCOC3(CCCC3)C2)n1 (configuration not stated) | -8.543% |
| COCc1ncc(CN(Cc2ccncc2)Cc2ccc(C)s2)cn1 | 12.8% |
| COc1nc2c(cc1C(=O)N(C)Cc1noc3c1CCCC3)CCC2 | -4.32% |
| Cc1n[nH]c(C)c1C1COCCN1C(=O)c1cc(Cl)c[nH]1 (configuration not stated) | -20.41% |
| CC(C)(C)c1cc(=O)[nH]c(-c2ccccc2CN2CCC[C@@H](O)C2)n1 | -11.42% |
| Cc1nc(CN(C)C(=O)CN(C)C)nc2c1CCC(=O)N2CCC(C)C | 66.01% |

| Compound | Percent Effect |
| --- | --- |
| COc1ccc(N2CCN(C(=O)Cn3nc(C)c(C)c3C)C(C)C2)cc1 (configuration not stated) | -0.23% |
| CNC(=O)c1n[nH]c2c1C(c1cccc3[nH]ccc13)CC(=O)N2 (configuration not stated) | 8.838% |
| CSCCC(=O)N1CCCC(c2nccn2Cc2ccncc2)C1 (configuration not stated) | -15.94% |
| CN(C)c1cccc(C(=O)Nc2cnn(Cc3ccncc3)c2)c1 | 11.2% |
| Cn1c(C2CC2)nc2c1CCN(CCOc1ccc(C#N)cc1)C2 | -1.848% |
| Cc1cc(CNC(=O)NCC(O)c2cccc(C(F)(F)F)c2)no1 (configuration not stated) | -1.276% |
| CCc1ncc2c(n1)CN(Cc1nc(-c3cccs3)no1)CC2 | 94.19% |
| O=C(O)C(F)(F)F.O=C(c1cscn1)N1CC[C@@H]2[C@@H]1CCN2CC1CCOCC1 | 90.26% |
| c1ccc2oc(C3CCN(Cc4ncon4)CC3)nc2c1 | -12.07% |
| O=C1Nc2ccccc2CNC12CCN(CC1CCNC1)CC2 (configuration not stated) | 113.7% |
| O=C(O)C(F)(F)F.O=C([C@H]1CC[C@@H]2[C@@H](CCN2Cc2nccs2)O1)N1CCCCO1 | -6.039% |
| CCS(=O)(=O)N1CCC2(CCCN(c3ncc(F)cn3)C2)C1 (configuration not stated) | -3.984% |
| C=C(C)CN(CC)Cc1nc(C)no1 | 10.24% |
| CC[C@H](Nc1nc(C(C)C)nc2c1cnn2C)c1ccccc1 | -13.66% |
| COc1cccc(-c2noc(-c3ccc(NCC(C)O)nc3)n2)c1OC (configuration not stated) | -13.68% |
| CCOc1ccc(N(CCC#N)C(=O)c2ccc(OC)nc2)cc1 | 22.48% |
| COc1cccc(CC(=O)N2CC[C@@H]3CN(C)S(=O)(=O)[C@@H]3CC2)c1 | 102.6% |
| CC(C)COC1CC2(CCN(Cc3nccn3C)CC2)C1.O=C(O)C(F)(F)F | -0.08907% |
| CC(C)(C)c1cc(NC(=O)CN(Cc2cccs2)Cc2cccs2)on1 | 32.93% |
